The values that follow come from PubChem BioAssay (Tox21).

Assay [1] can be described thus: qHTS assay for small molecule agonists of the p53 signaling pathway (AID 651631; calls by dose curve; note: nearly all actives have a fitted effect of over 15% in size). In outline:
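We treat p53RE-bla HCT-116 cells with compounds for 16 h at 37 °C, add LiveBLAzer B/G FRET substrate for 2 h at room temperature, and measure fluorescence intensity.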

Assay [2] is described as follows: qHTS assay for small molecules that induce genotoxicity in human embryonic kidney cells expressing luciferase-tagged ATAD5 (AID 651632). Note: nearly all actives have a fitted effect of over 15% in size. In outline:
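Genotoxicity read-out via ATAD5-luciferase: HEK293T cells, 16 hr compound incubation at 37C, Amplite detection.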

Assay [3] can be described thus: qHTS assay for small molecule agonists of the p53 signaling pathway - cell viability (AID 651633; calls by dose curve;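 note: p53RE-bla HCT reporter cells with a stable beta-lactamase p53 reporter; series mostly up to about 83 µM; nearly all actives have a fitted effect of over 30% in size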). In outline:
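p53RE-bla cells were treated with compound for 16 hours at 37 C. Cytotoxicity was then measured as CellTiter-Glo luminescence after 30 min at room temperature.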
Background: In qHTS, concentration-response curves come from the screen itself.

The nature of assay [4]: qHTS assay for small molecules that induce genotoxicity in human embryonic kidney cells expressing luciferase-tagged ATAD5 - cell viability (AID 651634; calls by dose curve; note: nearly all actives have a fitted effect of over 25% in size). In outline: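 Live-cell protease activity (CellTiter-Fluor, fluorescence) indicates viability. HEK293T cells with luciferase-tagged ATAD5; 15.5 hr compound treatment at 37C.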
Assay [5] is described as follows: qHTS assay for small molecule disruptors of the mitochondrial membrane potential - cell viability (AID 720634; calls by dose curve;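 note: human HepG2 liver cancer cells; series mostly up to about 83 µM; nearly all actives have a fitted effect of over 20% in size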). In outline: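 Human hepatoma HepG2 cells were treated for 1 hr with test chemicals, then given m-MPI dye and CellTiter-Glo. Cell viability reflects luminescence proportional to cellular ATP.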
A short description of assay [6]: qHTS assay for small molecule disruptors of the mitochondrial membrane potential (AID 720635). Note: potency is the fitted concentration of half-maximal effect. In short, it runs like this: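 HepG2 cells exposed to compound 1 hr at 37C, then Mito-MPS dye 30 min. Ratio read of aggregate (540/590 nm) versus monomer (490/535 nm) fluorescence.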
Assay [7] can be described thus: qHTS assay to test for compound auto fluorescence at 590 nm (red) in HepG2 cells (AID 720674). In short, it runs like this:
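HepG2 cells, 2,000 per well in MEM with 10% FBS, attached overnight at 37 C, then got 23 nL compound or DMSO. After 1 hr at 37 C, 5% CO2, red fluorescence was read at 540/590 nm against Rose Bengal sodium as reference.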

Assay [8] in a line: qHTS assay to test for compound auto fluorescence at 535 nm (green) in HepG2 cells (AID 720675).
Assay [9] is described as follows: qHTS assay to test for compound auto fluorescence at 460 nm (blue) in HEK293 cells (AID 720678). In short, it runs like this: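 HEK293 cells (2,000 per well, medium with 10% dialyzed FBS) attached for 4-5 hr at 37C, then received compound and stood overnight at 37C, 5% CO2. Blue fluorescence was read at Ex/Em 405/460 nm and expressed relative to triamterene.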
Assay [10] in a line: qHTS assay to test for compound auto fluorescence at 590 nm (red) in HEK293 cells (AID 720679). In short, it runs like this:
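HEK293 cells (2,000/well, medium with 10% dialyzed FBS) attached for 4-5 hr at 37C, received 23 nL compound and were incubated overnight at 37C, 5% CO2. Red fluorescence was then read at 540/590nm Ex/Em, referenced to Rose Bengal sodium.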

The nature of assay [11]: qHTS assay to test for compound auto fluorescence at 535 nm (green) in HEK293 cells (AID 720680).
Assay [12] is described as follows: qHTS assay to test for compound auto fluorescence at 460 nm (blue) in HEK293 cell free culture (AID 720681). In outline: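 Compounds were added to cell-free DMEM with 10% FBS and fluorescence read directly. The blue channel used 405 nm excitation and 460 nm emission, with triamterene as the reference fluorophore.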
Assay [13] is described as follows: qHTS assay to test for compound auto fluorescence at 590 nm (red) in HEK293 cell free culture (AID 720683). In short, it runs like this: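 Cell-free wells of DMEM with 10% FBS received compound, and intrinsic fluorescence was read at excitation/emission 540/590 nm. Values expressed as equivalence to Rose Bengal sodium.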
A short description of assay [14]: qHTS assay to test for compound auto fluorescence at 590 nm (red) in HepG2 cell free culture (AID 720684). In short, it runs like this: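 Compound was pinned into wells holding MEM with 10% FBS and no cells, and red fluorescence was read at Ex/Em 540/590 nm. Signal is expressed as auto fluorescence equivalency relative to Rose Bengal sodium.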
A short description of assay [15]: qHTS assay to test for compound auto fluorescence at 460 nm (blue) in HepG2 cell free culture (AID 720685). In short, it runs like this: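 Compound (23 nL) or DMSO pinned into cell-free MEM with 10% FBS; blue fluorescence read at 405/460 nm excitation/emission, expressed as auto-fluorescence equivalency to triamterene.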
Assay [16] can be described thus: qHTS assay to test for compound auto fluorescence at 535 nm (green) in HepG2 cell free culture (AID 720686).
Assay [17] can be described thus: qHTS assay to test for compound auto fluorescence at 460 nm (blue) in HepG2 cells (AID 720687). In short, it runs like this: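 HepG2 cells in MEM with 10% FBS, attached overnight at 37 C, were exposed to compound or DMSO for 1 hr at 37 C, 5% CO2. Blue fluorescence was read at 405/460 nm, with triamterene as reference fluorophore.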
Assay [18] addresses Glucocorticoid receptor (Homo sapiens) (UniProt P04150). Description: qHTS assay to identify small molecule agonists of the glucocorticoid receptor (GR) signaling pathway (AID 720691; active = well fitted activation curve with a large enough effect in the signal ratio in the repeat runs, not every such curve was filed as active; the % refers to the signal ratio). In short, it runs like this:
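Beta-lactamase reporter activity, read as fluorescence intensity, was measured in GR-bla HeLa cells exposed to compounds for 18 h at 37 C and then loaded with LiveBLAzer B/G FRET substrate for 2 h at room temperature.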

The target is the same in assay [19]. Put plainly: qHTS assay to identify small molecule antagonists of the glucocorticoid receptor (GR) signaling pathway (AID 720692; active = well fitted inhibition curve with a large enough effect in the signal ratio in the repeat runs, not every such curve was filed as active; the % refers to the signal ratio). In outline: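 Fluorescence from cleaved LiveBLAzer B/G FRET substrate reports GRE-driven beta-lactamase in HeLa cells; compounds are tested against 5 nM dexamethasone (final) over 18 h at 37 C, substrate incubation 2 h at room temperature.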

Assay [20] is described as follows: qHTS assay to test for compound auto fluorescence at 535 nm (green) in HEK293 cell free culture (AID 720682). In outline: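 Green-channel intensity (Ex/Em 485/535 nm) was recorded from compound-treated wells containing only DMEM with 10% FBS. Fluorescein provided the equivalency standard.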

Where “and” joins values, the source holds several entries; their conditions need not be identical. Equal entries are not always repeated. Inconclusive results are not listed. Some compounds were tested as several samples or in several runs, with calls that do not always agree. Calls of active or inactive are those of the source. Unless noted, calls come from the whole dose curve; as a rule, active = well fitted curve in the direction sought with a large enough effect in the repeat runs; inconclusive = weak or mixed curves; inactive = no such curve, though single readings can be large; an effect the other way counts as inactive or inconclusive.

Glucocorticoid receptor (Homo sapiens), sequence (P04150 whole entry, looked up): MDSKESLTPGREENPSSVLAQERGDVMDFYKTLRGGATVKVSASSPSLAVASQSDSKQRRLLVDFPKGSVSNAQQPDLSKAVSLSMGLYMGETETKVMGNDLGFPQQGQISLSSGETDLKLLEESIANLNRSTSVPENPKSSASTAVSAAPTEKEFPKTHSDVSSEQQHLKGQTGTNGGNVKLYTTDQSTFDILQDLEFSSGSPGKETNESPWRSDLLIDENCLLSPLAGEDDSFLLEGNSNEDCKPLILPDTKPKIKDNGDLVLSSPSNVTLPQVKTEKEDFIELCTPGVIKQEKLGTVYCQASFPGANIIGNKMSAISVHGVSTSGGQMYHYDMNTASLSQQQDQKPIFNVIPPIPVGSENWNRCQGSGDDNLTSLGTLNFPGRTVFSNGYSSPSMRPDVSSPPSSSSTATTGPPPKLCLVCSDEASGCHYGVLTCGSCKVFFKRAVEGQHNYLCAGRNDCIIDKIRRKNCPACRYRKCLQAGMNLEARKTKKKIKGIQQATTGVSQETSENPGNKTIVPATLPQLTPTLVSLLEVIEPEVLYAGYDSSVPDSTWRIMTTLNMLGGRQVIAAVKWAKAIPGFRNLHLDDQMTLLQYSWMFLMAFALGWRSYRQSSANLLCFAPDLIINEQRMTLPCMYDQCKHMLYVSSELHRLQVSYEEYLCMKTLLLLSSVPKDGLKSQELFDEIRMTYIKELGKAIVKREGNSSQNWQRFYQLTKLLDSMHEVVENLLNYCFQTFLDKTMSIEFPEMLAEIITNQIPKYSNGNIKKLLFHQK

Take `CCN(CC)CCO`: the outcome in [1], in assay [2], in assay [3], in assay [4], in assay [7] and in assay [8] was inactive. Moreover, the outcome in assay [9], in assay [10], in [11], in [12], in [13] and in [14] was inactive. Besides, the compound was called inactive in assay [15], in assay [16], in assay [17] and in [18]. For the same compound, the Potency entry in [5], in assay [6] and in assay [19] was “inactive” each time.
Take `C#CC(C)(C)NC(=O)c1cc(Cl)cc(Cl)c1`: the call in [1], in assay [2], in assay [3], in [4], in [7] and in [8] was inactive. Further, the compound was called inactive in assay [9], in [10], in [11], in assay [12], in [20] and in assay [13]. The call in assay [14], in assay [15], in assay [16], in assay [17] and in assay [18] was inactive. Further, the Potency entry in assay [5] and in [6] was “inactive” each time.
With `O=[N+]([O-])c1ccc([As](=O)(O)O)cc1`, the compound was classed as inactive in [1], in assay [2], in assay [3], in assay [4], in [7] and in [8]. The result in [9], in [10], in [11], in [12], in [13] and in assay [14] was inactive. Further, the call in [15], in [16], in assay [17] and in [18] was inactive. Moreover, the Potency result in [5] and in [6] was “inactive” each time.
As for `Nc1ccc(Cc2ccc(N)cc2)cc1`, the compound was classed as inactive in [1], in assay [2], in assay [3], in assay [4], in assay [7] and in [8]. For the same compound, the result in assay [9], in assay [10], in assay [11], in [12], in assay [13] and in assay [14] was inactive. For the same compound, the result in [15], in assay [16], in assay [17] and in assay [18] was inactive. Moreover, the Potency result in assay [5], in assay [6] and in assay [19] was “inactive” each time.
With `Oc1ccccc1Cl`, the compound was classed as inactive in assay [1], in [2], in [3], in assay [4], in assay [7] and in assay [9]. In addition, the result in assay [10], in assay [11], in assay [12], in [20], in assay [13] and in assay [14] was inactive. Besides, the compound was classed as inactive in assay [15], in assay [16], in assay [17] and in assay [18]. Moreover, the Potency result in assay [5], in [6] and in assay [19] was “inactive” each time.
`Clc1ccc(Cl)cc1`: the result in assay [1], in assay [2], in assay [3], in [4], in [7] and in assay [8] was inactive. Further, the outcome in assay [9], in assay [10], in assay [11], in [12], in [20] and in assay [13] was inactive. For the same compound, the result in assay [14], in assay [15], in [16], in assay [17] and in assay [18] was inactive. For the same compound, the Potency result in assay [5] and in assay [6] was “inactive” throughout.
Turning to `Nc1c(Cl)c(Cl)nc(C(=O)O)c1Cl`, the call in assay [1], in assay [2], in assay [3], in assay [4], in [7] and in [8] was inactive. In addition, the compound was called inactive in assay [9], in assay [10], in assay [11], in assay [12], in assay [20] and in assay [13]. Moreover, the compound was called inactive in assay [14], in assay [15], in [16], in [17] and in [18]. In addition, the Potency entry in assay [5] is “inactive”. In addition, in assay [6], the Potency result is “inactive and 56.1 µM (active)”.
For `CCCCOC(=O)c1ccccc1C(=O)OCCCC`, the compound was classed as inactive in [1], in assay [2], in assay [3], in [4], in [7] and in [9]. Also, the compound was called inactive in [10], in assay [11], in [12], in assay [13], in assay [14] and in [15]. Further, the result in assay [16], in [17] and in assay [18] was inactive. Further, the Potency entry in assay [5] and in assay [6] was “inactive” each time.
